TMEM16A act – activates or potentiates the mouse TMEM16A chloride channel; Q8BHY3; HEK293 TMEM16A/YFP-H148Q/I152L, iodide quench fluorescence; active compounds read low; B-score at 10 µM; 340,000 tested, 0.3% active; AID 623877;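 active = fluorescence-ratio B-score plate-corrected deviation score at least 3 library SD below zero, with starting fluorescence score within 5 deviations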;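 note: channel opened by trigger with iodide after compound preincubation; score built on the fluorescence ratio of max minus min over baseline; more negative score means more quench and so TMEM16A activation or potentiation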
IDE cell inh – cellular human IDE inhibition; P14735; HEK cells, FAbetaB cleavage, fluorescence polarization; inhibition, % at 5.59 µM; 320,000 tested, 0.41% active; AID 434962;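 active = percent inhibition above the average of all tested compounds plus 3 SD, set per screening campaign, cut at about 16% in these data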;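 note: IDE supplied by intact live HEK cells; FP after avidin binding of uncleaved biotin substrate so inhibition keeps polarization high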
CHT inh – inhibits the human high affinity choline transporter; 310,000 tested, 0.86% active; Q9GZV3; B-score at 10 µM; CHT-expressing cells, membrane potential dye, choline response; active compounds read low;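 active = B-score over 3 SD under the library average, and starting fluorescence ratio not unusually high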;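 note: choline stimulus applied at its EC90 after an EC20 pre-addition; B-score computed on integrated fluorescence ratio after choline addition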
IDE cell activ – boosts human insulin-degrading enzyme activity in HEK cells; activation, % at 5.96 µM; P14735; FAbeta-B cleavage, fluorescence polarization; 0% vehicle, 100% cell-free pure enzyme wells; 340,000 tested, 0.073% active;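 active = activation above the mean of all tested compounds plus 3 SD, set per screening campaign, cut at about 17% in these data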
TMEM16A inh – inhibitors of mouse TMEM16A calcium-activated chloride channel; HEK293 TMEM16A/YFP iodide influx fluorescence, ionomycin; Q8BHY3; 310,000 tested, 1.2% active; normalized B-score (activity score, 25-100; higher = stronger inhibition) at 10 µM;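 active = ratio plate-corrected score three or more library SD toward inhibition, starting fluorescence score within five deviations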;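 note: score derived from kinetic fluorescence span divided by baseline fluorescence per well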
CHT allo act – allosterically activates the human high affinity choline transporter; 310,000 tested, 0.49% active; B-score at 10 µM; AID 488977; CHT-expressing cells, membrane potential dye, choline EC20; active compounds read high; LV-AA mutant CHT in HEK293 cells; Q9GZV3;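 active = initial fluorescence not abnormally high and integrated response B-score, plate-corrected, over 3 SD above library mean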
CHT act confirm – confirmation of human choline transporter (CHT) activators. activation, % at 10 µM. AID 504833. CHT-expressing cells, membrane potential dye fluorescence (FDSS); % of choline EC20–EC90 response window; HEK293 expressing CHT LV-AA mutant; choline added at its EC20. 2,500 tested, 91% active. shares compounds with CHT allo act;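 active = primary screen active, with duplicate mean activation above negative control mean plus 3 SD, cut at about 11% in these data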
HEK293 MP dye – activity in parental HEK293 cells lacking CHT; shares compounds with CHT allo act; membrane potential dye fluorescence (FDSS); measured after EC20 choline addition; 2,500 tested, 62% active; ratio readout change at 10 µM, hits read low;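 active = duplicate-averaged ratio beyond 3 SD from buffer wells, up or down, though filed actives are nearly all decreases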
Hits are given with their value; – = inactive; · = no result given. This is a sample that favours compounds with a hit; in the whole collection about 2.7% have one here.

SMILES	TMEM16A act	IDE cell inh	CHT inh	IDE cell activ	TMEM16A inh	CHT allo act	CHT act confirm	HEK293 MP dye
Cc1sc(N)nc1-c1c(C)n(C)c2ccccc12	–	·	–	–	–	–	·	·
S=C(NCCCN1CCOCC1)N1CCN(c2ccccc2)CC1	–	–	–	–	–	–	·	·
CCOc1ccc(-c2nnc(NC(=O)Cc3cc(OC)c(OC)c(OC)c3)o2)cc1	–	–	–	–	–	–	·	·
CN(c1ccc(OCc2nnc(-c3ccccc3)o2)cc1)S(=O)(=O)c1ccccc1	–	–	–	–	–	–	26.9	–
COc1ccc(Nc2ccc(S(=O)(=O)N3CCCCCC3)cc2[N+](=O)[O-])cc1	–	–	–	–	–	–	·	·
CC(C)(C)C1CCCCC1NC(=O)c1ccncc1 (centres undefined)	–	·	–	–	–	–	·	·
CCN(CC)CCCNc1ncnc2ccccc12	–	–	–	–	–	7.8	61	-66
CCN1CCN(C(=O)C(=O)c2cn(CC(=O)N(CC)CC)c3ccccc23)CC1	–	–	–	–	–	–	44	–
COC(=O)CCCC1=CC2=C(c3ccccc3)C(=O)C(C)(OC(=O)C3CCCC3)C(=O)C2=CN1C1CCCC1 (centres undefined)	–	–	–	–	–	11	36	–
CC(C)CC(COCc1ccc([N+](=O)[O-])cc1)N1CCN(C(=O)c2ccc(C(F)(F)F)cc2)CCC1=O (centres undefined)	–	–	–	–	–	–	29	–
Cc1ccc(C(C(=O)NC2CCCCC2)N(Cc2ccco2)C(=O)Cc2c[nH]c3ccccc23)o1 (centres undefined)	–	–	–	–	–	6.4	26	–
Cc1nnc(C)n1/N=C/c1cc2ccccc2nc1Cl	–	–	–	–	–	8.6	51	-55
COc1ccc(OC)c(N(CC(=O)NCCSCc2ccco2)S(=O)(=O)c2ccc(OC)c(OC)c2)c1	–	–	–	–	–	–	·	·
Cc1ccccc1OCC(=O)Nc1ccc(S(=O)(=O)Nc2ccccn2)cc1	–	–	–	–	–	–	·	·
O=C(OCC(=O)N(CCc1ccccc1)Cc1ccccc1)c1ccccc1O	–	–	–	–	–	6.5	38	–
NC(=O)C1CCN(c2nc(-c3ccccc3C(F)(F)F)cs2)CC1	–	–	·	–	·	·	·	·
O=C(CCl)Nc1c[nH]c(=O)[nH]c1=O	–	·	·	–	·	·	·	·
Cc1cc(C)cc(N(CC(=O)NC(C)C)C(=O)CCC(=O)Nc2ccccn2)c1	–	–	–	–	–	–	·	·
Cc1nc2c(C)cccc2c2c1COC2	–	–	–	–	–	–	55.3	-59.5
CCCn1c(SCc2ccc(C(=O)OC)o2)nc2ccccc2c1=O	–	–	–	–	–	6.7	48	–
CSc1nc(NCCCO)c2c3c(sc2n1)CN(C)CC3	–	–	–	–	–	–	41	-47
COc1ccc(OC)c(NC(=O)COC(=O)[C@H](Cc2ccccc2)NC(=O)c2ccco2)c1	–	–	·	–	·	·	·	·
C=Cn1cc[n+](CC(=O)c2ccc(C)cc2)c1	–	–	–	–	–	–	·	·
CC1=NC(C)(C)Cc2c(C)cccc21	–	–	–	–	–	–	·	·
Fc1ccc(C2CC(c3ccco3)=NN2c2ccccc2)cc1 (centres undefined)	–	–	–	–	–	–	·	·
SMILES	TMEM16A act	IDE cell inh	CHT inh	IDE cell activ	TMEM16A inh	CHT allo act	CHT act confirm	HEK293 MP dye
COc1ccc(-c2noc(CN3CCCCC3c3nccn3C)n2)cc1 (centres undefined)	–	–	–	–	–	11	49	–
O=C1CC2(CCN(C(=O)c3cccc(Br)c3)CC2)Oc2ccccc21	–	–	–	–	–	8.9	–	–
CCOC(=O)c1c[nH]c2c(Cl)ccc(Cl)c2c1=O	–	–	–	–	–	7.2	69	-64
CC(Nc1nc(N2CCNCC2)nc2ccccc12)c1ccccc1 (centres undefined)	–	–	–	–	–	7.12	44.1	-51.6
COc1ccc(C2=Nn3c([n+](C)c4ccccc43)SC2)cc1	–	–	–	–	–	11	57	-48
COc1ccc(S(=O)(=O)NCCSCc2ccc(Cl)cc2)cc1NC(C)=O	–	·	·	–	·	·	·	·
Cc1c(C)n(-c2ccccc2)c2ncnc(NCCN(C)C)c12	·	–	–	–	–	–	46.2	-41.7
CCCCN(C(=O)C(C)Oc1cccc(Cl)c1)c1c(N)n(CCC)c(=O)[nH]c1=O (centres undefined)	–	–	–	–	–	–	·	·
Cc1ccccc1OCc1nnc(SCC(=O)Nc2ccc3c(c2)oc2ccccc23)n1C	–	–	–	–	–	–	·	·
C=CCNC(=O)c1ccc([N+](=O)[O-])c(Cl)c1	–	–	–	–	–	–	·	·
Cc1cccc(COCC(Cc2ccccc2)N2CCN(C(=O)c3ccc(C(F)(F)F)cc3)CCC2=O)c1 (centres undefined)	–	–	–	–	–	–	35	–
C=CCOc1cccc(/C=N/NC(=O)CN(c2cc(Cl)ccc2OC)S(=O)(=O)c2ccc(C)c([N+](=O)[O-])c2)c1	–	–	–	–	–	–	–	–
CC1=CC2=NC(=O)/C(=C\c3cc(C)n(-c4ccccc4F)c3C)C(=N)N2O1	–	–	–	–	–	–	·	·
O=C(Nc1cccc(C(F)(F)F)c1)C1=CC=CN2CCS(=O)(=O)N=C12	–	–	·	–	·	·	·	·
O=C(NC1CCSc2ccccc21)c1cc([N+](=O)[O-])ccc1N1CCOCC1 (centres undefined)	–	–	–	–	–	6.4	–	–
Cc1cccc(C(=O)OC(C)C(=O)N2CCc3ccccc3C2)c1C (centres undefined)	–	–	·	–	·	·	·	·
Cc1ccc(-c2c3c(=O)n(C)c(=O)n(C)c3cn2CCCN2CCOCC2)cc1	–	–	–	–	–	8.05	69.9	-67.8
N#Cc1nc(COc2ccc(F)cc2)oc1N1CCN(Cc2ccccc2)CC1	–	–	–	–	–	7.7	31	–
CC1(C)CC(N2CCN(c3ccccc3)CC2)=CC(=[N+]2CCCC2)C1	–	–	–	–	–	–	41	–
Cc1cc2cc(CCNS(=O)(=O)c3ccc(F)cc3)c(=O)[nH]c2cc1C	–	–	–	–	–	–	·	·
CN(CC(=O)Nc1ccccc1Br)C(=O)C1CCN(C(=O)c2ccc(Cl)cc2)CC1	–	–	–	–	–	–	·	·
CC(NC(=O)Cn1c(NCCO)nc2ccccc21)C1CC2CCC1C2 (centres undefined)	–	–	–	–	–	–	38.1	–
Cc1ccc(S(=O)(=O)N2CCN(C(=O)CN3CCOCC3)C2c2ccccc2)cc1 (centres undefined)	–	–	–	–	–	8.05	–	–
Cc1ccc2c(c1)S/C(=C/c1ccc[n+](C)c1)N2CCO	–	–	–	–	–	7	34	-49
